Data from PubChem BioAssay (NCATS).
Inconclusive results are not listed. Activity calls are given as the source filed them. Unless noted, calls follow the shape of the dose curve; as a rule, active = well fitted curve in the direction sought with a large enough effect; inconclusive = small, poorly fitted or top-dose-only effect, or another doubt; inactive = no such curve, though single readings can be large; an effect the other way counts as inactive or inconclusive.

Experiments:
[1] = molecular target: Lysosomal acid glucosylceramidase (Homo sapiens) (UniProt P04062); experiment: Glucocerebrosidase-p2 (AID 348; in the data active = potency below about 10 µM; also: potency is read from the fitted curve at half-maximal effect); conditions: purified GBA, blue fluorogenic substrate, 40 min
In short: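 Normal human glucocerebrosidase (0.2 nM) with blue fluorogenic substrate (80 uM final) in citrate/phosphate pH 5.9 with 10mM sodium taurocholate, 0.01% tween-20; 40 min RT, NaOH/glycine stop; fluorescence Ex 365/Em 440; AC50 from a titration from 0.6 nM upwards.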

[2] = molecular target: Cytochrome P450 1A2 (Homo sapiens) (UniProt P05177); experiment: p450-cyp1a2 (AID 410; calls by dose curve; also: potency is read from the fitted curve at half-maximal effect); conditions: recombinant CYP1A2, luciferin-ME demethylation, luminescence; series mostly up to 57 µM
In short: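 Luminescent demethylation readout: Luciferin-ME (100uM, equal to Km) turned over by 20nM CYP1A2 for 60 min at room temperature after NADPH regeneration addition, following 10 min compound preincubation. Normalization used 57 uM furafylline as full inhibition.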

[3] = NFAT Signaling Pathway (AID 444; active = well fitted curve in either direction with a large enough effect, not every such curve was filed as active;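 also: carbachol stimulus at about its EC50 of 1 µM final; % is scaled to controls: 0 for no effect and ±100 for the full control effect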); conditions: Jurkat NFAT-bla M1, carbachol, beta-lactamase ratio, 5 h; at 7.69 µM (top of the series) unless noted
In short: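 Jurkat cells carrying an NFAT-driven β-lactamase reporter and co-transfected muscarinic M1 receptor were treated with compound plus carbachol (1 uM final, an EC50 level) for 5 h at 37 °C. CCF4 loading followed for 1 h at RT; 460/530 nm ratio gave %activity.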

[4] = Stat Signaling Pathway (AID 446; active = well fitted curve in either direction with a large enough effect, not every such curve was filed as active;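 also: ME-180 cervical cancer cells given 40 pM IL-6 alongside compound; SIE-controlled beta-lactamase reporter measured as 460/530 nm FRET emission ratio; % is scaled to controls: 0 for no effect and ±100 for the full control effect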); conditions: ME-180 (cervical carcinoma) SIE beta-lactamase reporter, IL-6 stimulated, 5 h; at 7.69 µM (top of the series) unless noted
In short: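 Compound effects on IL-6-induced STAT reporter activity were measured in ME-180 cells. After overnight culture, cells were co-treated with 40 pM IL-6 for 5 hrs before beta-lactamase substrate loading at room temperature.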

[5] = molecular target: Glucocorticoid receptor (Homo sapiens) (UniProt P04150); experiment: GR-GFP Redistribution (AID 450;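 active = compounds whose dose series gives a full or clear partial fitted curve of increased nuclear translocation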; also: potency is read from the fitted curve at half-maximal effect); conditions: U2OS GR-GFP nuclear translocation, laser cytometry, 2 h
[6] = molecular target: Glucocorticoid receptor (Homo sapiens) (UniProt P04150); experiment: GR-EFC Redistribution (AID 451; calls by dose curve; also: potency is read from the fitted curve at half-maximal effect); conditions: CHO-K1 GR-EFC translocation, beta-gal luminescence, 2 h
In short: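 CHO-K1 cells stably expressing nuclear-localized β-gal enzyme acceptor and GR fused C-terminally to the enzyme donor fragment; ligand-driven nuclear translocation restores β-gal by complementation. Compounds titrated up to 46 uM final, 2 h at 37 °C; luminescence read.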

[7] = molecular target: Mitogen-activated protein kinase 10 (Mus musculus) (UniProt Q61831); experiment: JNK3 AlphaScreen Assay (AID 530; active = well fitted curve in either direction with a large enough effect, not every such curve was filed as active;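 also: kinase came from lysate of stimulated human HepG2 cells; signal reports phosphorylation of biotinylated GST-cJun 1-79 at Ser73 with 10 µM ATP; % is scaled to controls: 0 for no effect and ±100 for the full control effect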); conditions: JNK3 lysate, c-Jun phosphorylation; series mostly up to 57.1 µM
In short: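 Phosphorylation of biotinylated GST-cJun(1-79) at Ser73 is measured by AlphaScreen proximity luminescence. Enzyme is JNK3 in HepG2 lysates activated with interleukin-1beta and tumor necrosis factor alpha; ATP is 10 uM final.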

[8] = molecular target: Cytochrome P450 3A4 (Homo sapiens) (UniProt P08684); experiment: qHTS Assay for Activators of Cytochrome P450 3A4 (AID 885); conditions: recombinant CYP3A4, Luciferin-PPXE luminescence, 60 min; series mostly up to 57.1 µM; also: nearly all actives have a fitted effect of over 65% in size
In short: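 CYP3A4 activity: Luciferin-PPXE O-dealkylation, 25uM substrate, 200mM KPO4, RT throughout. Read-out is luciferase luminescence; higher values reflect activation.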

[9] = molecular target: Dual specificity protein kinase CLK4 (Homo sapiens) (UniProt Q9HAZ1); experiment: qHTS Assay for Inhibitors of CDC-like Kinase 4 (Kinase-Glo Assay) (AID 1770); conditions: recombinant Clk4, Kinase-Glo ATP depletion luminescence; series mostly up to 66.7 µM; also: nearly all actives have a fitted effect of over 65% in size; also: potency is read from the fitted curve at half-maximal effect
In short: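 25 nM Clk4 with 100 uM RS repeat peptide and 1 uM ATP (final) in Tris pH7.5, 10 mM MgCl2, 4.5 h at room temperature. Remaining ATP measured by Kinase-Glo luciferase luminescence.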

[10] = molecular target: Dual specificity protein kinase CLK4 (Homo sapiens) (UniProt Q9HAZ1); experiment: qHTS Assay for Inhibitors of CDC-like Kinase 4 (ADP-Glo Assay) (AID 1771); conditions: recombinant CLK4, ADP-Glo luminescence; series mostly up to 80 µM; also: nearly all actives have a fitted effect of over 70% in size; also: potency is read from the fitted curve at half-maximal effect
In short: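 ADP production was read by ADP-Glo luminescence after residual ATP depletion, following 1 h room-temperature reaction of 25 nM Clk4, 1 uM ATP and 100 uM RS peptide with MgCl2, EGTA, DTT and Triton X-100.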

[11] = molecular target: Dual specificity protein kinase CLK4 (Homo sapiens) (UniProt Q9HAZ1); experiment: qHTS Assay for Inhibitors of CDC-like Kinase 4 (ADP-FP Assay) (AID 1795); conditions: Transcreener ADP fluorescence polarization; series mostly up to 50 µM; also: nearly all actives have a fitted effect of over 60% in size; also: potency is read from the fitted curve at half-maximal effect
In short: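 Recombinant Clk4 (6.25 nM) phosphorylated 100 uM RS repeat peptide with 1 uM ATP in 25 mM Tris pH 7.5, 10 mM MgCl2, 0.5 mM EGTA, 2.5 mM DTT, 0.01% Triton X-100 for 1 h. ADP was detected by Transcreener ADP2 competitive fluorescence polarization after 30 min at room temperature.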

[12] = molecular target: Ubiquitin carboxyl-terminal hydrolase 1 (Homo sapiens) (UniProt O94782); experiment: Inhibitors of USP1/UAF1: Pilot qHTS (AID 504865); conditions: purified USP1/UAF1, Ub-rhodamine cleavage fluorescence; series mostly up to 54.9 µM;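 also: rhodamine fluorescence freed from ubiquitin-rhodamine substrate followed over time; top concentration of the series differs between compounds; % is scaled to controls: 0 for no effect and ±100 for the full control effect; nearly all actives have a fitted effect of over 35% in size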
In short: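 USP1/UAF1 complex at 1 nM preincubated 15 min at room temperature with compound, then Ub-Rho substrate added at 150 nM final. Fluorescence (480/540 nm) read kinetically in 50 mM HEPES pH 7.8, 0.5 mM EDTA, 1 mM TCEP, 0.1 mg/ml BSA, 0.01% Tween-20.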

[13] = Primary qHTS for small molecule stabilizers of the endoplasmic reticulum resident proteome: Secreted ER Calcium Modulated Protein (SERCaMP) assay (AID 1508630); conditions: SH-SY5Y GLuc-SERCaMP (Gaussia luciferase released on ER calcium loss) secretion, thapsigargin, luminescence; series mostly up to 38.4 µM; also: % is scaled to controls: 0 for no effect and ±100 for the full control effect
In short: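 The SH-SY5Y reporter protocol was run at 3 concentrations up to 38.3 uM (primary) or 11 concentrations (follow-up): 16 h compound, 100 nM thapsigargin for 4 h, then extracellular luciferase luminescence.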

[14] = molecular target: Cytochrome P450 3A4 (Homo sapiens) (UniProt P08684); experiment: qHTS Assay for Inhibitors and Substrates of Cytochrome P450 3A4 (AID 884); conditions: recombinant CYP3A4, Luciferin-PPXE luminescence; series mostly up to 57.1 µM; also: potency is read from the fitted curve at half-maximal effect; nearly all actives have a fitted effect of over 50% in size
In short: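 Luminescent readout of luciferin produced by CYP3A4 (20 nM) dealkylation of Luciferin-PPXE, 25 uM (its KM). NADPH-driven reaction ran 60 min at RT after 10 min compound preincubation; data scaled to 57 uM ketoconazole as 100% inhibition.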

[15] = molecular target: Cytochrome P450 2C19 (Homo sapiens) (UniProt P33261); experiment: qHTS Assay for Inhibitors and Substrates of Cytochrome P450 2C19 (AID 899); conditions: recombinant CYP2C19, luciferin-H EGE luminescence; series mostly up to 57.1 µM; also: potency is read from the fitted curve at half-maximal effect; nearly all actives have a fitted effect of over 60% in size
In short: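 NADPH-dependent conversion of Luciferin-H EGE (10uM, at KM) by 5nM enzyme in 50mM KPO4, 60 min at 37C following 10 min compound preincubation. Stopped with luciferin detection buffer; luminescence read after 20 min.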

[16] = molecular target: 3',5'-cyclic-AMP phosphodiesterase 4B (Homo sapiens) (UniProt Q07343); experiment: qHTS Assay for Inhibitors of PDE-IV (AID 607; active = well fitted activation curve with a large enough effect in the main read-out, with a control signal flat, not every such curve was filed as active; also: % of control where 0% means no effect); conditions: HEK293 ACTOne CNG channel cells, membrane potential fluorescence; series mostly up to 22.9 µM
In short: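 ACTOne HEK293 cells carry a modified cAMP-gated CNG channel and express endogenous PDE4; plated 1000 cells/well, compounds up to 22.9 uM final. Membrane-potential dye fluorescence (ex 535/em 590) was read; parental cells received 10 uM forskolin + 100 uM RO 20-1724.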

[17] = molecular target: Cytochrome P450 2D6 (Homo sapiens) (UniProt P10635); experiment: qHTS Assay for Inhibitors and Substrates of Cytochrome P450 2D6 (AID 891); conditions: recombinant CYP2D6, luciferin-ME EGE luminescence; series mostly up to 57.1 µM; also: potency is read from the fitted curve at half-maximal effect; nearly all actives have a fitted effect of over 60% in size
In short: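 Luminescent read-out of luciferin formed by 5 nM human CYP2D6 demethylating 30 uM Luciferin-ME EGE (Km level) over 60 min at room temperature after NADPH regeneration addition. Data normalized to full inhibition by 1.43 uM quinidine.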

Sequence of Lysosomal acid glucosylceramidase (Homo sapiens) (P04062 whole entry, looked up): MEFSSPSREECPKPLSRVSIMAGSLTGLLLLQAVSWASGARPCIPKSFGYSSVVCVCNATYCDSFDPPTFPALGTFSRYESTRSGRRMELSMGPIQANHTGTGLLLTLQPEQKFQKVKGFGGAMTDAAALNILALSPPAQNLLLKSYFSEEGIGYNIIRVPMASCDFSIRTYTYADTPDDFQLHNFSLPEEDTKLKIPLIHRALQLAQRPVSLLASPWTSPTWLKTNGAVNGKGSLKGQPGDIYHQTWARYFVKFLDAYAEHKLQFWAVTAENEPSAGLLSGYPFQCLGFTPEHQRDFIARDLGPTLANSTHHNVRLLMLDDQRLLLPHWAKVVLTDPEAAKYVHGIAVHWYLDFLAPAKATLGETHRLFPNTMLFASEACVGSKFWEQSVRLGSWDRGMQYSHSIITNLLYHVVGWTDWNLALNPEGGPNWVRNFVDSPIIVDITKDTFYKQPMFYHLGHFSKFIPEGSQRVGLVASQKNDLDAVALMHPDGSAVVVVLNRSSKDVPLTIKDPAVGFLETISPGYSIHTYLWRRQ
Sequence of Glucocorticoid receptor (Homo sapiens) (P04150 whole entry, looked up, the tested form may be a part): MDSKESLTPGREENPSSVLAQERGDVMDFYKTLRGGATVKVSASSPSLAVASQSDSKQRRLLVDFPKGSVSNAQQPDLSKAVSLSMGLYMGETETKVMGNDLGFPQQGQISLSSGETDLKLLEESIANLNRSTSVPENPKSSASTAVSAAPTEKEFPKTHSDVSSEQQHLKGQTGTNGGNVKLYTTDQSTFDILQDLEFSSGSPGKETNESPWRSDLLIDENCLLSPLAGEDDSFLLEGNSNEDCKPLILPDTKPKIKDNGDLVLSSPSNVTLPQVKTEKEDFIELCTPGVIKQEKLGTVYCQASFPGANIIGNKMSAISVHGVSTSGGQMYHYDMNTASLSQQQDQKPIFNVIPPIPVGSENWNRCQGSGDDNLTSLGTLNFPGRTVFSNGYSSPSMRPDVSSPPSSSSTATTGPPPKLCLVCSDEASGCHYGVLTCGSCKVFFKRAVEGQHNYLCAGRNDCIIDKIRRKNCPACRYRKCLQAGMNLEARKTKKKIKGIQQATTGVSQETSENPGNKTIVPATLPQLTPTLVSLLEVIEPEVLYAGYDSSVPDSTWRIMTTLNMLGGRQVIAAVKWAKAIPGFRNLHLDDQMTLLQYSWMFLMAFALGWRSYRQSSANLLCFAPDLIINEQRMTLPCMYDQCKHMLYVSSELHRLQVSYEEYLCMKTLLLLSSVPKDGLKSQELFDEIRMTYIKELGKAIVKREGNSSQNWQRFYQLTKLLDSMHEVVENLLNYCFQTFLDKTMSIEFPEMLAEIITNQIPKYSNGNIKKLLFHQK
Sequence of Dual specificity protein kinase CLK4 (Homo sapiens) (Q9HAZ1 whole entry, looked up): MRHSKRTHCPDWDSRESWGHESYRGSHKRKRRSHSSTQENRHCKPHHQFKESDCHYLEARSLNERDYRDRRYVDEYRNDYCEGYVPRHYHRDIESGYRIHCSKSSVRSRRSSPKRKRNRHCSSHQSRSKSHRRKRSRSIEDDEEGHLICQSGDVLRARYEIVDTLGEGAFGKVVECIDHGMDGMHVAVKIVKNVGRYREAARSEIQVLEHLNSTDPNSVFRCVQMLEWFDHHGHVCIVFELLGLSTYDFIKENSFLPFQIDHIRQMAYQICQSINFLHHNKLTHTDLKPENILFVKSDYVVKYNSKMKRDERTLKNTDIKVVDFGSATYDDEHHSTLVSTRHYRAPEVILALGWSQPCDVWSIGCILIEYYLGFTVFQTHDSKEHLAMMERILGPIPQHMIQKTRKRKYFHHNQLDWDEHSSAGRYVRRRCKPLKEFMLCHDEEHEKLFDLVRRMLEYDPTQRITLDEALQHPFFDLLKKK
Sequence of Cytochrome P450 3A4 (Homo sapiens) (P08684 whole entry, looked up): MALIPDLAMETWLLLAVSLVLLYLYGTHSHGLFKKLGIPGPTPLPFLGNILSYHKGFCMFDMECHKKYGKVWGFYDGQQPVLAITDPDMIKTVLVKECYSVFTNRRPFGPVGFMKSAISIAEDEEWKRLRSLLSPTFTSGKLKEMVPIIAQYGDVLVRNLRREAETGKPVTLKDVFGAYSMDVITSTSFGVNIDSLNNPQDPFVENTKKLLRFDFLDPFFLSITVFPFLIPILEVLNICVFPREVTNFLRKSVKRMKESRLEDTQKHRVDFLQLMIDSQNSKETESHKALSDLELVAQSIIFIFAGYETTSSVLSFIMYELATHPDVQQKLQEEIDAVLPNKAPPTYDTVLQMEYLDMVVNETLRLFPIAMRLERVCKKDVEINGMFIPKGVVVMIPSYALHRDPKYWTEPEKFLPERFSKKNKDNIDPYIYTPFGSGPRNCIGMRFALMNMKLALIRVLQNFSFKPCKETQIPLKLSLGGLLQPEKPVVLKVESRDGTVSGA
Sequence of Ubiquitin carboxyl-terminal hydrolase 1 (Homo sapiens) (O94782 whole entry, looked up): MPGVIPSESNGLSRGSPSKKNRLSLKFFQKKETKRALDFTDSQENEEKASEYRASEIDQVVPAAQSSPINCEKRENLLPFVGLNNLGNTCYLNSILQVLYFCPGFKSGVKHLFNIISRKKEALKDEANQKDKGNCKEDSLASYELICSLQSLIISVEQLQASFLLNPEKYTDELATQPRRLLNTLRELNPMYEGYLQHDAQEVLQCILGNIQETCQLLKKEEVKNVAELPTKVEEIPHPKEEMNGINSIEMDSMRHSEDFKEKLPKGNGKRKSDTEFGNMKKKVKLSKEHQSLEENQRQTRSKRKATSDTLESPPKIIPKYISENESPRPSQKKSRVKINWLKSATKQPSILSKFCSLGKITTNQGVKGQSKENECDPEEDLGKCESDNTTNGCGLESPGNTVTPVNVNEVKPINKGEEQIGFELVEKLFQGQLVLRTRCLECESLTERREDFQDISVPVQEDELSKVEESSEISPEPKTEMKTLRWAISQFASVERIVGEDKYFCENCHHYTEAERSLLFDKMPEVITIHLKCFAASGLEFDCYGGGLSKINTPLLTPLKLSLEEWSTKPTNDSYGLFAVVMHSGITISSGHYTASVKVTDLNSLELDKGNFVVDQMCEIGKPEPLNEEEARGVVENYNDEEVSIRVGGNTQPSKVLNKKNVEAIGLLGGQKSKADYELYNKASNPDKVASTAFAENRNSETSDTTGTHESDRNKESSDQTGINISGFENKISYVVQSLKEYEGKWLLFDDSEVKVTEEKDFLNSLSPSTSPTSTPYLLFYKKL
Sequence of Cytochrome P450 1A2 (Homo sapiens) (P05177 whole entry, looked up): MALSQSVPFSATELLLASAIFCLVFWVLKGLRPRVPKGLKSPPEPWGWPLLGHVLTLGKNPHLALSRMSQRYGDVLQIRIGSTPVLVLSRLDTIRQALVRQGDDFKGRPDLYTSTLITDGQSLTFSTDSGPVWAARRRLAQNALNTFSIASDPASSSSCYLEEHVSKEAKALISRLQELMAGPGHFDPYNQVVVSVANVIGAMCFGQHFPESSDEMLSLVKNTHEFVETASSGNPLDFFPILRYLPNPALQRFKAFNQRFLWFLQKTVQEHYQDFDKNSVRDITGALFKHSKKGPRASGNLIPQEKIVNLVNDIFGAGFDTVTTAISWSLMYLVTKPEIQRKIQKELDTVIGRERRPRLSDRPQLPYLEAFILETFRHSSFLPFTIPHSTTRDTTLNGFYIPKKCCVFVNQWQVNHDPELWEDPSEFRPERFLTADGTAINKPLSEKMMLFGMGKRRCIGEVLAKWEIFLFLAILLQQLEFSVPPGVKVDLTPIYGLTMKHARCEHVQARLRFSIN
Sequence of Cytochrome P450 2C19 (Homo sapiens) (P33261 whole entry, looked up): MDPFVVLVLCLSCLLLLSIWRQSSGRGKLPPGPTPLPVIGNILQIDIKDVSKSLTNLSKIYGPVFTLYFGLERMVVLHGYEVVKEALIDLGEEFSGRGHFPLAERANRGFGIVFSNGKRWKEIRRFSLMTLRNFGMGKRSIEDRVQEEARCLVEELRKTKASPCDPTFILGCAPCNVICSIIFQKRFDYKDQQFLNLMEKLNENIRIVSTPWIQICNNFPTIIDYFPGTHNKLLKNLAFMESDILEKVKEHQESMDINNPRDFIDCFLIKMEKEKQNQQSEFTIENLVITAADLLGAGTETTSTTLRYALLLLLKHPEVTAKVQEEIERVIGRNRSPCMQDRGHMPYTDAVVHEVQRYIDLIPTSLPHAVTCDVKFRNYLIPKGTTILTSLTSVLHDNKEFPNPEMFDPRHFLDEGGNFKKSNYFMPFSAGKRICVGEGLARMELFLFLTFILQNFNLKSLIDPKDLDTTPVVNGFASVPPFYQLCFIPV
Sequence of 3',5'-cyclic-AMP phosphodiesterase 4B (Homo sapiens) (Q07343 whole entry, looked up): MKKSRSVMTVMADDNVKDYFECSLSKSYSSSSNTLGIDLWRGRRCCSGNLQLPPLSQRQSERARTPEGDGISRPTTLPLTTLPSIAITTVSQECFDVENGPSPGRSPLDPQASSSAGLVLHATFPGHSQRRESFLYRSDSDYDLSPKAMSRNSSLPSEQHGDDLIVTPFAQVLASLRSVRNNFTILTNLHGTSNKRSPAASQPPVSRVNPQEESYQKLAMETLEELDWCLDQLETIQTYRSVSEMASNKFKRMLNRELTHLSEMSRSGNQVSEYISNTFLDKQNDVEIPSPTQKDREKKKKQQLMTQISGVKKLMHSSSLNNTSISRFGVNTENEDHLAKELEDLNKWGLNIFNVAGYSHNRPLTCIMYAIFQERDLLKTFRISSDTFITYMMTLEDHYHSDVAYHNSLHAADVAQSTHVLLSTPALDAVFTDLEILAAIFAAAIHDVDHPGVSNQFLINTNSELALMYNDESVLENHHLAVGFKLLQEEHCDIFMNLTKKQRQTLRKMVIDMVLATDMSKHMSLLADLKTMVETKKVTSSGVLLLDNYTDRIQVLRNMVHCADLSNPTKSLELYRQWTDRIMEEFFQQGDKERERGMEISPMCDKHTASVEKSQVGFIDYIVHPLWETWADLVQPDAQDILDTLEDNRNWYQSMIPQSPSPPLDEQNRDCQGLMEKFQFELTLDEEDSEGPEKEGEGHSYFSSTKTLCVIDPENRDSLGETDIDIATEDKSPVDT

COc1ccc(-c2nc3cnc(OC)nc3n(CCc3ccccc3)c2=O)cc1
inactive: Potency [1] > 11.4 µM | activity change, negative = inhibition [3] 1.97% | activity, negative = inhibition [4] 2.61% | Potency [5] > 9.22 µM | Potency [6] > 46 µM | Potency [7] | Potency [8] | Potency [9] | Potency [10] | Potency [11] | Potency [12] | outcome [13]
active: Potency [2] 6.31 µM

COc1cccc(-c2ccc3ncnc(NC4CC4)c3c2)c1
active: Potency [2] 0.2 µM | Potency [14] 2 µM | Potency [15] 1.26 µM | Potency [9] 0.447 µM | Potency [10] 316 nM | Potency [11] 126 nM
inactive: Potency [1] > 11.4 µM | activity change, negative = inhibition [3] 2.56% | Potency [6] > 46 µM | Potency [7] | Potency [12] | outcome [13]

COc1ccc2[nH]cc(CCNc3ncnc4ccc(-c5c(C)noc5C)cc34)c2c1
inactive: Potency [1] > 11.4 µM | Potency [5] > 46 µM | Potency [6] > 46 µM | Potency [7] | Potency [16] | Potency [8] | Potency [12] | outcome [13]
active: Potency [2] 7.94 µM | Potency [17] 6.31 µM | Potency [15] 3.98 µM | Potency [9] 7.94 µM | Potency [10] 5010 nM | Potency [11] 3980 nM
